Test: resazurin metabolic signal in HepG2 cells – cell-based, resazurin fluorescence, 24 h, PK04 Diversity Set, profiling panel (AID 1172); also: test concentration not given here
Details: HepG2 viability, higher = more signal

Row | Compound | z-score
1 | Cc1ccc(S[C@]2(C(=O)O)CC(=O)N(Cc3cc(C(F)(F)F)cc(C(F)(F)F)c3)[C@@H]2c2ccc(CO)cc2)cc1 | -0.403
2 | CC(C)Cc1ccc(CN2CC[C@@H](NC(=O)Nc3ccccc3)C2)cc1 | -5.14
3 | C=CC1c2cc(O)c(OC)cc2CCN1Cc1cc2c(cc1Br)OCO2 (stereo unspecified) | -1.95
4 | O=C1O[C@H](c2ccccc2)[C@H](c2ccccc2)N2[C@H]1[C@@H](C(=O)N1CCN(c3ncccn3)CC1)[C@]1(C(=O)Nc3ccc(C#CC4(O)CCCCCC4)cc31)[C@H]2c1ccc(OCCO)cc1 | 0.204
5 | COC(=O)C(CC#Cc1ccc2c(c1)[C@]1(C(=O)N2)[C@H](c2ccccc2OCCO)N2[C@H](c3ccccc3)[C@H](c3ccccc3)OC(=O)[C@H]2[C@@H]1C(=O)NC[C@H](O)c1ccccc1)C(=O)OC | -0.248
6 | Cc1ccccc1C(O)C1C=CC2C(=O)N(C)C(=O)C2N1N(c1ccccc1)c1ccccc1 (stereo unspecified) | -0.417
7 | CCC[C@@H]1C[C@@]1(CCC)[C@@H](NC(=O)OCc1ccccc1)c1ccc(-c2ccccc2)cc1 | 2.43
8 | CN(C)C(=O)C1N=C(c2ccc(OCCCO)cc2)N(c2ccccc2)O1 (stereo unspecified) | 0.244
9 | O=C1O[C@H](c2ccccc2)[C@H](c2ccccc2)N2[C@H]1[C@@H](C(=O)O)[C@]1(C(=O)Nc3ccc(C#CC4=CCCCC4)cc31)[C@H]2c1ccc(O)cc1 | -0.176
10 | C=CCOC(=O)[C@H]1[C@@H]2C(=O)O[C@@H](c3ccccc3)[C@@H](c3ccccc3)N2[C@@H](c2ccc(OCCOC(=O)[C@H]3C[C@H]4C(=O)N[C@@H](CCCCNC(C)=O)C(=O)N4[C@H]3c3ccc(O)cc3)cc2)[C@]12C(=O)Nc1ccccc12 | 2.07
11 | CN1C(=O)C2C=CC(C(O)c3cccc4ccccc34)N(N3CCCCC3)C2C1=O (stereo unspecified) | -0.908
12 | C=CCOC(=O)[C@H]1[C@@H]2C(=O)O[C@@H](c3ccccc3)[C@@H](c3ccccc3)N2[C@@H](c2ccc(OCCOC(=O)[C@@H]3C[C@@H]4C(=O)N5CCC[C@H]5C(=O)N4[C@@H]3c3ccc(O)cc3)cc2)[C@]12C(=O)Nc1ccc(I)cc12 | -0.384
13 | O=C1C2C=CC(C(O)c3ccccc3)N(Nc3ccccc3F)C2C(=O)N1c1ccccc1 (stereo unspecified) | 0.688
14 | CN(C)c1ccc(C(O)C2C=CC3C(=O)N(c4ccccc4)C(=O)C3N2Nc2ccc([N+](=O)[O-])cc2)cc1 (stereo unspecified) | -0.529
15 | [N-]=[N+]=NCc1ccccc1[C@H]1OC(c2ccc(OCCCO)cc2)=N[C@@]1(CCS(=O)(=O)c1ccccc1)C(=O)N1CCCCC1 | -0.0145
16 | C=CCOC(=O)[C@H]1[C@@H]2C(=O)O[C@@H](c3ccccc3)[C@@H](c3ccccc3)N2[C@@H](c2ccc(OCCOC(=O)[C@@H]3C[C@@H]4C(=O)N[C@@H](CCCCNC(C)=O)C(=O)N4[C@@H]3c3ccc(O)cc3)cc2)[C@]12C(=O)Nc1ccc(I)cc12 | -0.634
17 | COc1cc2c(cc1OC)CN(C(=O)[C@@H]1[C@H]3C(=O)O[C@H](c4ccccc4)[C@H](c4ccccc4)N3[C@H](c3ccc(OCCO)cc3)[C@@]13C(=O)Nc1ccc(C#CC4(O)CCCCCC4)cc13)CC2 | 0.61
18 | C=C(/C(=C/C[C@H](OC(C)=O)c1ccccc1OCCO)c1cc(C(=O)OC)ccc1OC)C(C)C | -0.169

Row | Compound | z-score
19 | CCOC(=O)C[C@H]1[C@H](OC(=O)c2cc3ccccc3oc2=O)[C@@H](NC(=O)c2ccc(-c3ccccc3)cc2)c2cc(OCCCO)ccc2N1C(=O)c1ccc2ccccc2n1 | 0.867
20 | CN(C)CCCCNC(=O)[C@@H]1C[C@@H]2C(=O)N[C@@H](Cc3ccccc3)C(=O)N2[C@@H]1c1cccc(OCCO)c1 | 0.225
21 | COc1ccc([Si](C)(C)[C@@H]2[C@@H](CCO)O[C@]3(C(=O)N(Cc4ccc(N5CCCCC5=O)cc4)c4ccccc43)[C@H]2C)cc1 | -0.723
22 | COCCOC(=O)N1C(=O)[C@@]2(c3cc(C#CC4=CCCCC4)ccc31)[C@H](c1ccccc1OCCO)N1[C@H](c3ccccc3)[C@H](c3ccccc3)OC(=O)[C@H]1[C@@H]2C(=O)Nc1nc2ccccc2s1 | 0.322
23 | CCCCC(=C=CC[C@@H](O)c1ccccc1OCCO)C[C@@H](O)COCc1ccccc1 | -0.202
24 | Cc1ccc(S[C@]2(C(=O)NCC(F)(F)F)CC(=O)N(Cc3ccccc3)[C@@H]2c2ccc(CO)cc2I)cc1 | 0.448
25 | O=C(NCC(F)(F)F)[C@@H]1c2ccccc2C(=O)N(Cc2cc(F)cc(C(F)(F)F)c2)[C@H]1c1ccc(CO)cc1 | -0.16
26 | C=C(CCCC)/C(=C/C[C@@H](OC(=O)c1ccncc1)c1ccccc1OCCO)c1cnc2ccccc2c1 | -0.846
27 | [N-]=[N+]=Nc1ccccc1C[C@]1(C(=O)N2CCOCC2)N=C(c2ccc(OCCCO)cc2)O[C@H]1c1ccccc1 | 1.32
28 | CCCNC(=O)[C@@H]1c2ccccc2C(=O)N(C(C)C)[C@H]1c1ccc(CO)cc1 | 0.321
29 | O=C1O[C@H](c2ccccc2)[C@H](c2ccccc2)N2[C@H]1[C@@H](C(=O)Nc1nc3ccccc3s1)[C@]1(C(=O)Nc3ccc(C#CC4(O)CCCCCC4)cc31)[C@H]2c1ccccc1OCCO | 0.162
30 | O=C1OCC=C[C@H]2OC34C=CCN(Cn5nnc6ccccc65)C(=O)[C@H]3N(CCCO)C(=O)[C@@H]4[C@@H]12 (stereo partly specified) | -0.281
31 | COC(=O)[C@@]1(Cc2ccccc2)[C@H]2c3cc(C(=O)N(C)C)n(Cc4c(CO)[nH]cc(C)c4=O)c3C[C@H]2CN1C(=O)c1ccccc1 | -0.613
32 | COC(=O)[C@@]1(Cc2ccc(OC)cc2)[C@H]2c3cc(C(=O)N(C)C)n(Cc4ccc(Cl)c(C(F)(F)F)c4)c3C[C@H]2CN1C(=O)c1ccccc1 | -1.21
33 | C=CCNC(=O)[C@H]1[C@@H]2C(=O)O[C@@H](c3ccccc3)[C@@H](c3ccccc3)N2[C@@H](c2ccc(O)cc2)[C@]12C(=O)N(C(=O)OCCOC)c1ccccc12 | -0.757
34 | CCCCCCCCCCC(O)C1C=CC2C(=O)N(C)C(=O)C2N1NC(=O)OC(C)(C)C (stereo unspecified) | -5.01
35 | NC(N)=NCCCn1cc(CNC(=O)[C@@H](N)Cc2ccccc2)nn1 | -0.686
36 | CCOC(=O)C1CCCCN1 (stereo unspecified) | -0.241
